Several values for one entry are separate records, joined by “and”; a condition that tells them apart may be missing. Equal entries are not always repeated. A structure can be active in one record and inactive in another. Activity calls are given as the source filed them. The calls were made as follows: active = hit-call score of the fitted dose curve at least 0.9, where 1 is the maximum; inactive = score below 0.9.
Key:
[1] = read-out: Interleukin 17F (IL17F), IL17F (gene 112744); assay: BSK_BT_xIL17F: BioMAP Diversity Plus: BT Assay for Interleukin 17F (IL17F) Biomarker Activity (AID 2284243); details: primary human B cells with PBMC
Outline: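 Compound was added to co-cultures of human B cells and PBMC. After 24 hours, IL-17F released into the medium was measured with LumineX xMAP technology. Responses were then fitted upward relative to DMSO.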

[2] = read-out: Actin alpha 1 (ACTA1), ACTA1 (gene 58); assay: BSK_MyoF_ACTA1: BioMAP Diversity Plus: MyoF Assay for Actin alpha 1 (ACTA1) Biomarker Activity (AID 2284244); details: primary human lung fibroblasts
Outline: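 Human lung fibroblasts (MyoF system) dosed with test chemical for 24 h; α-SMA measured by ELISA. Gain of signal fitted relative to DMSO negative control as baseline.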

[3] = read-out: Interleukin 2 (IL2), IL2 (gene 3558); assay: BSK_BT_xIL2: BioMAP Diversity Plus: BT Assay for Interleukin 2 (IL2) Biomarker Activity (AID 2284245); details: primary human B cells with PBMC
Outline: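 Human B cells co-cultured with PBMC, exposed to test chemical for 24 h. Secreted IL-2 quantified by Luminex xMAP bead immunoassay; activity fitted in the positive direction relative to DMSO vehicle baseline.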

[4] = read-out: Basic fibroblast growth factor (bFGF), FGF2 (gene 2247); assay: BSK_MyoF_bFGF: BioMAP Diversity Plus: MyoF Assay for Basic fibroblast growth factor (bFGF) Biomarker Activity (AID 2284246); details: primary human lung fibroblasts
Outline: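 Human lung fibroblasts were dosed with chemicals and bFGF was quantified by ELISA 24 h later. Activity was fitted in the gain-of-signal direction relative to DMSO as negative control and baseline. Parallel SRB total-protein staining tracked overt cytotoxicity.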

[5] = read-out: Collagen IV, COL4A1 (gene 1282); assay: BSK_MyoF_CollagenIV: BioMAP Diversity Plus: MyoF Assay for Collagen IV Biomarker Activity (AID 2284247); details: primary human lung fibroblasts
Outline: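 Primary human lung fibroblasts were exposed to test chemicals and sampled 24 h after dosing. Collagen IV levels were measured by ELISA and fitted in the positive direction against DMSO as negative control and baseline.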

[6] = read-out: Monokine induced gamma interferon (MIG), CXCL9 (gene 4283); assay: BSK_KF3CT_MIG: BioMAP Diversity Plus: KF3CT Assay for Monokine induced gamma interferon (MIG) Biomarker Activity (AID 2284248); details: primary human keratinocytes with fibroblasts
Outline: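 KF3CT system: keratinocyte/fibroblast co-culture, 24 h post-dose, MIG by ELISA; activity vs DMSO, positive fitting direction.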

[7] = read-out: Collagen I, COL1A1 (gene 1277); assay: BSK_hDFCGF_CollagenI: BioMAP Diversity Plus: hDFCGF Assay for Collagen I Biomarker Activity (AID 2284250); details: primary human foreskin fibroblasts
Outline: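 Primary human foreskin fibroblasts (hDFCGF system) exposed to chemical for 24 h; Collagen I measured by ELISA. Activity fitted in the positive direction relative to DMSO baseline, with SRB total-protein staining in parallel cultures for overt cytotoxicity.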

[8] = read-out: Interferon-inducible T-cell alpha chemoattractant (ITAC), CXCL11 (gene 6373); assay: BSK_hDFCGF_ITAC: BioMAP Diversity Plus: hDFCGF Assay for Interferon-inducible T-cell alpha chemoattractant (ITAC) Biomarker Activity (AID 2284251); details: primary human foreskin fibroblasts
Outline: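 Fibroblasts (human foreskin, primary) are treated with chemical, cultured 24 h, then assayed for I-TAC by ELISA. Overt toxicity is checked in parallel cultures by sulforhodamine B staining of total protein at the same time point.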

[9] = read-out: Plasminogen activator inhibitor-1 (PAI1), SERPINE1 (gene 5054); assay: BSK_KF3CT_PAI1: BioMAP Diversity Plus: KF3CT Assay for Plasminogen activator inhibitor-1 (PAI1) Biomarker Activity (AID 2284252); details: primary human keratinocytes with fibroblasts
Outline: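 Human primary keratinocyte/foreskin fibroblast co-culture was dosed with compound and sampled at 24 h. PAI-1 was quantified by ELISA, with activity fitted in the positive direction relative to DMSO vehicle as baseline.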

Measured: AC50

O=C(O)C(F)(OC(F)(F)C(F)(OC(F)(F)C(F)(OC(F)(F)C(F)(F)C(F)(F)F)C(F)(F)F)C(F)(F)F)C(F)(F)F (centres undefined)
inactive: all assays above

O=C(O)C(F)(F)C(F)(F)C(F)F
inactive: all assays above

FC(F)(F)C(F)(F)C(F)(F)C(F)(F)CCI
inactive: all assays above

O=S(=O)(OCC(F)F)C(F)(F)F
active: [9] 0.324 µM
inactive: [1] | [2] | [3] | [4] | [5] | [6] | [7] | [8] | [9]

OCC(F)(F)C(F)(F)C(F)(F)C(F)F
inactive: [1] | [2] | [3] | [4] | [5] | [6] | [7] | [8] | [9]
active: [9] 1.23 µM

C=C(C)C(=O)OCC(F)(F)C(F)(F)C(F)(F)F
inactive: all assays above

O=P(O)(O)OCCC(F)(F)C(F)(F)C(F)(F)C(F)(F)C(F)(F)C(F)(F)F
inactive: [1] | [2] | [3] | [4] | [5] | [6] | [7] | [8] | [9]
active: [8] 5.83 µM

O=C(O)C(F)(F)C(F)(F)C(F)(F)C(F)(F)F
inactive: all assays above

O=C(O)C(F)(OC(F)(F)C(F)(OC(F)(F)C(F)(F)C(F)(F)F)C(F)(F)F)C(F)(F)F (centres undefined)
inactive: all assays above

CCCCC(CC)COP(=O)(O)OCC(CC)CCCC (centres undefined)
active: [7] 20 µM | [8] 29.7 µM and 20 µM | [9] 31.1 µM and 26.6 µM
inactive: [6] | [7]

C=CC(=O)OCC(F)(F)C(F)(F)C(F)(F)C(F)(F)COC(=O)C=C
inactive: [7]
active: [1] 4.17 µM and 2.81 µM | [2] 8.86 µM and 9.38 µM | [3] 11.2 µM and 9.62 µM | [4] 18.2 µM and 14.5 µM | [5] 12.4 µM and 14.3 µM | [6] 21.5 µM and 29.6 µM | [8] 6.61 µM and 5.23 µM | [9] 23.3 µM and 43 µM

FC(F)(Br)C(F)(F)C(F)(F)C(F)(F)C(F)(F)C(F)(F)Br
inactive: all assays above

O=C(O)C(F)(F)C(F)(F)C(F)(F)C(F)(F)C(F)(F)C(F)(F)C(F)(F)C(F)(F)C(F)(F)C(F)F
active: [2] 38.1 µM and 36.2 µM | [5] 8.18 µM and 8.12 µM | [6] 49.3 µM and 48 µM | [8] 12.8 µM and 5.95 µM | [9] 19.3 µM and 13.8 µM
inactive: [1] | [3] | [4] | [7]

FC(F)(F)C(F)(F)C(F)(F)C(F)(F)C(F)(F)CCI
active: [8] 30 µM and 40.9 µM
inactive: all other assays above

O=C(O)C(F)(F)C(F)(F)C(F)(F)C(F)(F)C(F)(F)C(F)(F)C(F)(F)C(F)(F)C(F)(F)C(F)(F)C(F)(F)C(F)(F)C(F)(F)F
inactive: [1] | [2] | [3] | [4] | [5] | [6] | [7] | [8] | [9]
active: [8] 5.22 µM

FC(F)(F)C(F)(F)C(F)(F)C(F)(F)C(F)(F)C(F)(F)CCS
inactive: all assays above

OCCCC(F)(F)C(F)(F)C(F)(F)C(F)(F)C(F)(F)C(F)(F)C(F)(F)F
active: [1] 17.8 µM and 18.5 µM | [2] 37.7 µM and 44.6 µM | [3] 20.5 µM and 33.2 µM | [4] 50.9 µM and 57.8 µM | [5] 49.5 µM and 48.3 µM | [6] 25.7 µM and 54.8 µM | [7] 15.8 µM and 7.13 µM | [8] 13 µM and 11.8 µM | [9] 21.7 µM and 46.1 µM

C=C(C)C(=O)OCCC(F)(F)C(F)(F)C(F)(F)C(F)(F)C(F)(C(F)(F)F)C(F)(F)F
inactive: all assays above

C=CC(F)(F)C(F)(F)C(F)(F)C(F)(F)C(F)(F)C(F)(F)C(F)(F)C(F)(F)F
inactive: all assays above

OCC(F)(F)C(F)(F)C(F)(F)C(F)(F)C(F)(F)C(F)(F)F
active: [1] 43.8 µM and 40.2 µM | [8] 49.4 µM
inactive: [2] | [3] | [4] | [5] | [6] | [7] | [8] | [9]

O=C(O)C(F)(F)C(F)(F)C(F)(F)F
inactive: all assays above

FC(F)(F)C(F)(F)C(F)(F)C(F)(F)C(F)(F)C(F)(F)C(F)(F)I
active: [2] 3.33 µM | [5] 4.81 µM and 1.16 µM
inactive: all other assays above

FC(F)(F)C(F)(F)C(F)(F)C(F)(F)C(F)(F)C(F)(F)C(F)(F)C(F)(F)F
inactive: all assays above

CC(C)(C)C(=O)CC(=O)C(F)(F)C(F)(F)C(F)(F)F
inactive: all assays above

CCCCCCCCC(F)(F)C(F)(F)C(F)(F)C(F)(F)C(F)(F)C(F)(F)F
inactive: all assays above

O=C(Cl)C(F)(F)C(F)(F)C(F)(F)C(F)(F)C(F)(F)C(F)(F)C(F)(F)C(F)(F)F
active: [2] 23.6 µM and 43.7 µM and 30 µM | [5] 18.7 µM and 20.4 µM and 21.3 µM | [8] 20.4 µM and 48.2 µM and 30 µM | [9] 41.1 µM and 38.8 µM and 22.7 µM
inactive: all other assays above

FC(F)(F)C(F)(F)C(F)(F)C(F)(F)C(F)(F)C(F)(F)C(F)(F)C(F)(F)CCS
inactive: all assays above

FC(F)(I)C(F)(F)C(F)(F)C(F)(F)I
inactive: [7]
active: [1] 30 µM and 47.7 µM and 43.1 µM | [2] 48.6 µM and 49 µM and 34.3 µM | [3] 54.7 µM and 47.8 µM and 43.6 µM | [4] 51.4 µM and 45.9 µM | [5] 50.6 µM and 50.7 µM and 51.6 µM | [6] 58.1 µM and 47.2 µM and 51.6 µM | [8] 29.2 µM and 46.2 µM and 52 µM | [9] 52.5 µM and 47 µM and 54.9 µM

O=S(=O)(OCCOC(F)(F)F)C(F)(F)F
inactive: all assays above

C=CC(=O)OCC(F)(F)C(F)(F)C(F)(F)C(F)(F)C(F)(F)C(F)(F)C(F)(F)F
active: [1] 6.72 µM and 18.4 µM
inactive: all other assays above

FC(F)(F)C(F)(F)C(F)(F)C(F)(F)C(F)(F)C(F)(F)CC1CO1 (centres undefined)
inactive: all assays above

CCCCCCOC(=O)c1ccccc1O
inactive: [6] | [9]
active: [7] 18.7 µM and 10.1 µM | [8] 40.7 µM and 45.2 µM | [9] 17.4 µM

OCCCC(F)(F)C(F)(F)C(F)(F)F
inactive: all assays above
